The list is not random: actives were taken first. Their share in the collection is about 19%.
HepG2 tox – HepG2 cytotoxicity, counter-screen for TGF-b inhibitors; 410,000 compounds, 0.76% hits; AID 588856; HepG2 CAGA-GFP viability, ATP luminescence, 18 h; Potency, µM (series often up to 46.1 µM), without a hit: at the top dose activity change, negative = cytotoxicity, most hits filed as cytotoxic; also: potency is read from the fitted curve at half-maximal effect
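CellTiter-Glo luminescence gave cytotoxicity after 18 hours at 37 degrees C. The cells were HepG2 CAGA-GFP in 1% FBS DMEM, stimulated with 500 pg/mL TGF-beta after compound addition. %Activity was normalised to no-cell wells (complete cell-killing) and DMSO (no toxicity), and curves were fitted and classified.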
DT40 TDP1 no CPT – qHTS for Inhibitors of human tyrosyl-DNA phosphodiesterase 1 (TDP1): qHTS in cells in absence of CPT; 420,000 compounds, 15% hits; Potency, µM (series often up to 46.2 µM), for the others: at the top dose activity change, negative = growth inhibition, actives largely listed as inhibitors; DT40 Tdp1-/- hTDP1 cells, no CPT, ATP luminescence, 48 h; also: potency is read from the fitted curve at half-maximal effect; % is scaled to controls: 0 for no effect and ±100 for the full control effect; nearly all actives have a fitted effect of over 55% in size
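Readout: luminescence from CellTiter-Glo after 30 min in the dark at RT. Cells: DT40 Tdp1-/- with stable hTDP1, 400/well. Exposure: compounds alone, ≥48 hr, 37 °C.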
TGFb SMAD3 inh – inhibitors of TGF-b signaling; HepG2 CAGA-GFP TGF-b/SMAD3 reporter, GFP fluorescence, 18 h; TGF-beta stimulated, 500 pg/mL final; Potency, µM (series often up to 46.1 µM), inactives show at the top dose activity, negative = inhibition, actives largely listed as inhibitors; 410,000 compounds, 1.2% hits; AID 588855; also: potency is read from the fitted curve at half-maximal effect; % is scaled to controls: 0 for no effect and ±100 for the full control effect; nearly all actives have a fitted effect of over 65% in size
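Inhibition of TGF-beta-driven CAGA-GFP reporter expression in HEPG2 cells is measured by cellular GFP fluorescence after 18 h stimulation with 500 pg/mL recombinant TGF-beta in 1% FBS medium at 37 degrees C.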
IL1B secr inh – blocks inflammasome-driven IL-1 beta release; 360,000 compounds, 4.7% hits; activity change, % at 57.5 µM; THP-1 LPS/ATP IL-1B secretion, AlphaLISA, 16 h; hits give low values; in the data active = activity change below about -50%; inconclusive = mostly about -30% to -49%; also: % is scaled to controls: 0 for no effect and ±100 for the full control effect
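THP-1 cells pretreated 1 hr with compounds (up to 57.5 uM final), then stimulated with LPS (250 ng/mL final) plus ATP (1.25 mM final); secreted IL-1B measured by AlphaLISA after 16 hr, decreased signal indicating inhibition.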
ASM inhibitor – inhibitors of human secretory acid sphingomyelinase; P17405; placental ASM, HMU-PC fluorogenic substrate, 60 min; Potency, µM (highest dose often 57.5 µM), for inactives: at the highest dose activity change, negative = inhibition, most hits filed as inhibitors; 340,000 compounds, 0.006% hits; AID 504937; also: potency is read from the fitted curve at half-maximal effect
Target sequence (P17405 47-631 limits assumed): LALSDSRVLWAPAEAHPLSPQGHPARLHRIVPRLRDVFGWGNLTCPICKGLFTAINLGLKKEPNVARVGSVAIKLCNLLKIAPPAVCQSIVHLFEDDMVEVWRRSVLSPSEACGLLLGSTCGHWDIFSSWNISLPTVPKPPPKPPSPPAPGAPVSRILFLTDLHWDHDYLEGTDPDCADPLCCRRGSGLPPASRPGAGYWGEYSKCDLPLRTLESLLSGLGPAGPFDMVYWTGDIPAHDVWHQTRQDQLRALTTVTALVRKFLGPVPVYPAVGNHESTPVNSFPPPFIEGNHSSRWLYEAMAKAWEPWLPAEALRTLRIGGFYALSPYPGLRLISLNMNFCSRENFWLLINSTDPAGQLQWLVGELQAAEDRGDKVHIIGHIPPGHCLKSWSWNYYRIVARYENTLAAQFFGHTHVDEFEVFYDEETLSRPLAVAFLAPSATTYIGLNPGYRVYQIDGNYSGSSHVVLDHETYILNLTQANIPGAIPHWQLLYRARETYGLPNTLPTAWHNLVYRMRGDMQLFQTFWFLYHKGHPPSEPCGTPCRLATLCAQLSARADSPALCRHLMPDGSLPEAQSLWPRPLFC
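HMU-PC0 cleavage (9 uM final) by human placental ASM, 60 min at 37 °C following 10 min compound exposure at RT; stopped at pH 10, fluorescence Ex 386/Em 447 nm.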
TDP1 cell CPT – DT40-hTDP1 cell growth loss with CPT; 420,000 compounds, 12% hits; chicken DT40 Tdp1-/-;hTDP1 cells + 20 nM CPT, ATP luminescence, 48 h; Potency, µM (series often up to 46.2 µM), without a hit: at the highest dose activity change, negative = growth inhibition, actives largely listed as inhibitors; also: potency is read from the fitted curve at half-maximal effect; % is scaled to controls: 0 for no effect and ±100 for the full control effect; nearly all actives have a fitted effect of over 55% in size
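Chicken DT40 Tdp1-/- cells stably complemented with human TDP1 were seeded at 400 cells/well in medium containing 20 nM camptothecin, exposed to pin-transferred compounds, and grown at 37 °C for at least 48 hr. Viability was read as ATP luminescence.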
An asterisk follows results filed as active; ? = inconclusive; . = not tested or not shown; [ ] = remark or other dose. Unless noted, calls follow the shape of the dose curve; as a rule, active = well fitted curve in the direction sought with a large enough effect; inconclusive = small, poorly fitted or top-dose-only effect, or another doubt; inactive = no such curve, though single readings can be large; an effect the other way counts as inactive or inconclusive.

SMILES	HepG2 tox	DT40 TDP1 no CPT	TGFb SMAD3 inh	IL1B secr inh	ASM inhibitor	TDP1 cell CPT
COc1ccc(/C(O)=C/c2nc3ccc(C(=O)NCCc4cccc(C)c4)cc3[nH]c2=O)cc1OC	11%	2.3µM*	?	67	4%	2.9µM*
CCN(CC)C(=O)N1CCC(NC(=O)c2ccc(C(C)(C)C)cc2)CC1	-10%	23µM*	-6%	0	5%	?
CCCN(CCC)S(=O)(=O)c1ccc(NC(=O)c2cc(C(=O)OC)cc([N+](=O)[O-])c2)cc1	-16%	26µM*	-41%	11	-1%	23µM*
Cc1ccc(SCC(=O)OC(C)C(=O)Nc2ccc(S(N)(=O)=O)cc2)cc1C (configuration not stated)	-4%	?	-2%	9	2%	1%
CC(C)(C)C1CCN2CCCC(c3ccc([N+](=O)[O-])cc3)(C1)C21OCCO1 (configuration not stated)	.	?	.	26	.	21µM*
O=C(O)CC(Cc1ccccc1)c1ccc2c(c1)OCO2 (configuration not stated)	-27%	0%	-2%	18	-1%	2%
CC(C)CCOCC(O)CCC(=O)NNC(=S)Nc1ccccc1 (configuration not stated)	11%	0%	6%	11	1%	-14%
CCOc1ccc(N(CC(=O)Nc2cccc(N(C)S(C)(=O)=O)c2)S(=O)(=O)c2ccccc2)cc1	-34%	?	?	-14	-1%	21µM*
COc1ccc(CCN2C(=O)C=CC2=O)cc1OC	-93%	1.3µM*	?	-115*	5%	0.82µM*
Cc1ccc(-n2nc3c(N4CCC(C(=O)NCCc5cccs5)CC4)nnc(C)c3c2C)cc1	-26%	29µM*	?	-4	9%	26µM*
Cc1ccc(C(NC(=O)Cc2cccs2)C(=O)Nc2ccc(C(C)C)cc2)cc1 (configuration not stated)	5%	?	3%	.	.	16µM*
Cn1cnc2c(=O)oc3ccc(S(=O)(=O)N4CCN(c5ccccc5F)CC4)cc3c21	-7%	-23%	-29%	.	.	-9%
O=C(Nc1ccc(OC(F)(F)F)cc1)C1CCCCN1S(=O)(=O)c1ccccc1 (configuration not stated)	-27%	15µM*	?	?	-9%	?
COC(=O)c1sccc1S(=O)(=O)N(CC(=O)Nc1ccc(C)cc1)c1ccccc1	-10%	21µM*	-24%	.	.	?
COc1ccc(NC(=O)CCn2c(=O)c3cccn3c3ccccc32)cc1	-4%	?	-1%	57	-5%	?
O=C(c1ccc(Br)cc1)N1CCN(c2ccccn2)CC1	-2%	?	-2%	0	.	-16%
CCOC(=O)C1CCCN(c2c(NCCc3ccc(Cl)cc3)c(=O)c2=O)C1 (configuration not stated)	-38%	-27%	-3%	-12	0%	-2%
FC(F)(F)c1nc(NCc2ccccc2)c2nnn(Cc3ccccc3)c2n1	-13%	?	-19%	4	1%	?
C#CCN(C[C@@H]1[C@@H](OC(=O)NCc2ccco2)[C@@H](OC(=O)NCc2ccco2)CN(C(=O)OC(C)C)N1C(=O)OC(C)C)S(=O)(=O)c1ccc(C)cc1	-1%	9.2µM*	?	-98*	.	15µM*
Cc1ccc(CC(=O)NCc2ccc(F)cc2)cc1	3%	4.6µM*	-21%	0	1%	4.1µM*
C[C@@H](C(=O)NCc1ccccc1)[C@H]1C[C@]1(C)[C@H](NC(=O)OCc1ccccc1)c1ccccc1	-10%	?	?	-26	13%	?
CCOC(=O)c1ccc(Nc2ncnc3c2cnn3-c2cccc(Cl)c2)cc1	-13%	?	4%	.	.	2%
CCOc1ccc(C(=O)Nc2ccc3c(c2)N(C(C)=O)CCC3)cc1OCC	6%	21µM*	-1%	.	.	?
CC(C)Cn1c(N)c(C(=O)COC(=O)c2cc(C(F)(F)F)nc3ccccc23)c(=O)n(C)c1=O	1%	18µM*	3%	6	-16%	8.2µM*
COc1cccc(CN2CCOc3ccc(C(O)c4cccnc4)cc3C2)c1 (configuration not stated)	.	-1%	.	.	.	-1%[9.04 µM]
COc1ccccc1C1c2ccc3ccccc3c2Oc2ncn(CCCO)c(=N)c21 (configuration not stated)	-32%	23µM*	0%	-97*	-5%	23µM*

Screens from PubChem.
